Test results as given in PubChem BioAssay AID2071 (Sanford-Burnham Center for Chemical Genomics, 2009).
The campaign covered roughly 280,000 compounds. About 1,700 (0.61%) were called active. No stated cut-off is given here; in the data, active means inhibition mostly above about 24% (no sharp cut-off); inactive means mostly below about 32%. For the sample, actives were picked, then their nearest neighbours and some compounds at random.

Test: NALP1 inflammasome inhibitors in reconstituted yeast, colorimetric, S. cerevisiae, triplicate retest (AID 2071)
Settings: S. cerevisiae NALP1/ASC/caspase-1 growth, X-gal OD620, 72 h, stronger effect = higher value

COc1ccc(Cl)cc1NC(=O)CN1CCN(C(=O)N2CCOCC2)CC1
inhibition (at 10 µM unless noted): 5.1% (inactive)

Clc1cccc(CN2COc3c(cc(Cl)c4cccnc34)C2)c1
inhibition (at 10 µM unless noted): 125% (active)

Nc1c(C(=O)NCc2ccccc2)nnn1Cc1cccc(Cl)c1
inhibition (at 10 µM unless noted): 7% (inactive)

CC(C)CC(=O)N1CCN(Cc2cccc(Cl)c2)CC1
inhibition (at 10 µM unless noted): 10.5% (inactive)

CCC(NC(=O)c1cc(COc2ccc(F)c(F)c2)on1)c1ccncc1 (stereo not given)
inhibition (at 10 µM unless noted): 0.6% (inactive)

Cc1ccc(NS(=O)(=O)c2ccc(-c3coc(C)n3)cc2)c(C)c1
inhibition (at 10 µM unless noted): 3.2% (inactive)

COC(=O)/C=C\C(=O)Nc1cccc([N+](=O)[O-])c1
inhibition (at 10 µM): 108% (active)
inhibition (triplicate retest, at 20 µM): 116%

COc1cccc(CNC(=O)CCCC(=O)Nc2cccc([N+](=O)[O-])c2)c1
inhibition (at 10 µM unless noted): -4.2% (inactive)

O=C(CSCC(=O)Nc1cccc([N+](=O)[O-])c1)Nc1ccccc1
inhibition (at 10 µM unless noted): 27.6% (inactive)

O=S1(=O)CCOC[C@H](CC2CCCCC2)N1Cc1ccc(F)cc1
inhibition (at 10 µM unless noted): 22.6% (inactive)

C/C(=N\NC(=O)C1(C)CC1(Br)Br)c1ccc(C)cc1C (stereo not given)
inhibition (at 10 µM unless noted): -0.3% (inactive)

CCC(=O)c1ccc(OCC(O)CN2CCN(c3cccc(C(F)(F)F)c3)CC2)cc1 (stereo not given)
inhibition (at 10 µM): 52.2% (active)
inhibition (triplicate retest, at 20 µM): 65.2%

O=C(COc1ccc(Cl)cc1)N1CCN(c2cccc(C(F)(F)F)c2)CC1
inhibition (at 10 µM unless noted): -4.3% (inactive)

CCC(=O)c1ccc(OCC(O)CN2CC(C)OC(C)C2)cc1 (stereo not given)
inhibition (at 10 µM unless noted): 0.7% (inactive)

COc1ccc(S(=O)(=O)N2CCOC2CNC(=O)C(=O)NCc2ccncc2)cc1C (stereo not given)
inhibition (at 10 µM unless noted): 0.1% (inactive)

CCC(=O)c1cn(CCOc2ccccc2OC)c2ccccc12
inhibition (at 10 µM unless noted): 14.8% (inactive)

OCCn1c(-c2ccccc2)csc1=Nc1ccccc1
inhibition (at 10 µM unless noted): 50.3% (active)

Cc1csc(=NC(=O)c2ccccc2)n1CCO
inhibition (at 10 µM unless noted): 2.4% (inactive)

Cc1csc(=Nc2ccccc2)n1CCO
inhibition (at 10 µM unless noted): 26.1% (inactive)

O=C(NCCCN1CCOCC1)c1cc(-c2ccccc2F)no1
inhibition (at 10 µM unless noted): 20.9% (inactive)

C[N+](C)(C)CCNC(=O)c1cc[n+](Cc2ccccc2)c(/C=N/O)c1
inhibition (at 10 µM unless noted): 6.7% (inactive)

O=C(NC1CCCC1)c1cc(-c2ccccc2)on1
inhibition (at 10 µM unless noted): 15.4% (inactive)

CC(=O)C(C)n1cnc2scc(-c3ccc(C)cc3)c2c1=O (stereo not given)
inhibition (at 10 µM unless noted): -5% (inactive)

C/C(=N\NC(=O)COc1ccc(C)cc1[N+](=O)[O-])c1ccc2c(c1)OCCO2
inhibition (at 10 µM unless noted): 12% (inactive)

CCOc1ccc(NS(=O)(=O)c2ccc(OCC(=O)NCCCOC)cc2)cc1
inhibition (at 10 µM unless noted): -2.5% (inactive)

COCCCNC(=O)COc1cc(C)c(Cl)c(C)c1
inhibition (at 10 µM unless noted): 33.8% (active)

COCCNC(=O)COc1ccccc1C
inhibition (at 10 µM unless noted): 6.3% (inactive)

CCSc1nsc(NC(=O)Nc2ccccc2OC)n1
inhibition (at 10 µM unless noted): 18.6% (inactive)

COc1cccc(CNCCc2c[nH]c3ccccc23)c1OCc1ccccc1F
inhibition (at 10 µM unless noted): -3.7% (inactive)

COc1ccc(C(CCNCc2ccccc2F)c2ccc(F)cc2)cc1 (stereo not given)
inhibition (at 10 µM): 46.5% (active)
inhibition (triplicate retest, at 20 µM): 74.4%

COc1ccc(CC(=O)NC(C)CCc2ccccc2)cc1 (stereo not given)
inhibition (at 10 µM unless noted): 7.9% (inactive)

CCCOc1ccc(NC(=O)C2CCCNC2=O)cc1 (stereo not given)
inhibition (at 10 µM unless noted): 7.4% (inactive)

CCCCNC(=O)C1CCC(=O)N1CCc1ccccc1 (stereo not given)
inhibition (at 10 µM unless noted): -0.8% (inactive)

CCCCNC(=O)C1CCCNC1=O (stereo not given)
inhibition (at 10 µM unless noted): 42.8% (active)

O=[N+]([O-])c1ccc(NC(=S)N2CCN(c3ccccn3)CC2)cc1
inhibition (at 10 µM unless noted): 9.2% (inactive)

CC(=O)N1c2ccc(S(=O)(=O)N3CCCC(C(=O)NCc4ccc(Cl)cc4)C3)cc2CC1C (stereo not given)
inhibition (at 10 µM unless noted): -3.9% (inactive)

COc1ccccc1NC(=O)C1CCN(C(=O)c2ccc(C(C)(C)C)cc2)CC1
inhibition (at 10 µM unless noted): 3.2% (inactive)

CC(C)CC(=O)NC(=S)Nc1cc(C(=O)O)ccc1Cl
inhibition (at 10 µM unless noted): 11.6% (inactive)

CC(C)CC(=O)NC(=S)Nc1ccc(F)cc1F
inhibition (at 10 µM unless noted): 42.9% (active)

COc1ccc(N2C(=O)C3CCCN3C2c2cccc(OC)c2)cc1 (stereo not given)
inhibition (at 10 µM unless noted): -8.3% (inactive)

CC(=O)c1ccc(NC(=S)NC(=O)CC(C)C)cc1
inhibition (at 10 µM unless noted): 27.8% (inactive)

COc1cc(C2C(C(=O)c3ccc(C)o3)=C(O)C(=O)N2Cc2cccnc2)ccc1O (stereo not given)
inhibition (at 10 µM unless noted): -2.8% (inactive)

O=C(NCc1ccc(Cl)cc1)C1CCN(S(=O)(=O)c2cccs2)CC1
inhibition (at 10 µM unless noted): 4% (inactive)

Cc1ccc(-n2c(SCC(=O)NCCC3=CCCCC3)nc3n[nH]c(C)c3c2=N)cc1Cl
inhibition (at 10 µM unless noted): 39.4% (active)

CC(C)Cc1nc(Cl)c(C#N)c2c1CCC2
inhibition (at 10 µM unless noted): 8% (inactive)

COc1ccc(-n2nc(C(=O)NCC(=O)N3CCN(c4ccccc4OC)CC3)c3ccccc3c2=O)c(OC)c1
inhibition (at 10 µM unless noted): 20.4% (inactive)

COc1cccc(NC(=O)[C@H](Cc2c[nH]c3ccccc23)NC(=O)[C@@H]2Cc3ccccc3CN2)c1
inhibition (at 10 µM unless noted): 17.2% (inactive)

O=C(NCc1cccs1)C1CCN(S(=O)(=O)c2ccc3c(c2)OCCO3)CC1
inhibition (at 10 µM unless noted): -1.6% (inactive)

Cn1c(SCC(=O)c2cccs2)nnc1-c1ccco1
inhibition (at 10 µM unless noted): 14.7% (inactive)

COc1ccc(N2C(=O)C3CCCN3C2c2cc(OC)c(OC)cc2OC)cc1 (stereo not given)
inhibition (at 10 µM unless noted): 41.6% (active)

Cc1ccc(S(=O)(=O)N2CCN=C2SCc2c(F)cccc2Cl)cc1
inhibition (at 10 µM unless noted): 14.5% (inactive)

O=C(Nc1ccc(C(=O)N2CCOCC2)cc1)Nc1cccc(C(F)(F)F)c1
inhibition (at 10 µM unless noted): -1.5% (inactive)

O=C(NCCCc1ccccc1)C(=O)NCC1OCCN1S(=O)(=O)c1ccccc1 (stereo not given)
inhibition (at 10 µM unless noted): -4.3% (inactive)

Cc1nc(Cl)c(C#N)c2c1CCCC2
inhibition (at 10 µM unless noted): 41.9% (active)

COc1ccc(CCNC(=O)C(=O)NCC2OCCN2S(=O)(=O)c2cccs2)cc1OC (stereo not given)
inhibition (at 10 µM unless noted): 0.8% (inactive)

COc1ccc(C2C(C(C)=O)=C(O)C(=O)N2Cc2cccnc2)cc1 (stereo not given)
inhibition (at 10 µM unless noted): 33.6% (active)

Cc1ccc(NC(=O)c2cc3ccccc3o2)cc1
inhibition (at 10 µM unless noted): 8.6% (inactive)

Cc1cccc(NC(=O)c2ccc(S(=O)(=O)N(C)CC3CCCO3)cc2)c1C (stereo not given)
inhibition (at 10 µM unless noted): 15.7% (inactive)

COc1ccc(NCCc2ccccn2)cc1
inhibition (at 10 µM unless noted): 8.9% (inactive)

COc1ccc(C2C(C(C)=O)=C(O)C(=O)N2CCc2c[nH]c3ccccc23)cc1 (stereo not given)
inhibition (at 10 µM unless noted): 5.6% (inactive)

Cc1nc(NCCN)c(C#N)c2c1COC(C)(C)C2
inhibition (at 10 µM unless noted): 8.1% (inactive)

Cc1nc(NCc2ccccc2)c(C(N)=O)c2c1COC(C)(C)C2
inhibition (at 10 µM unless noted): 37.7% (active)

Cc1ccc(-n2ncc(C(=O)NC3CC3)c2C2CCN(C(=O)OC(C)(C)C)CC2)c(C)c1
inhibition (at 10 µM unless noted): -2.6% (inactive)

FC(F)(F)c1nnc2c3ccccc3c(Cl)nn12
inhibition (at 10 µM unless noted): 2.1% (inactive)

CCn1c(SCC(=O)NC2CC2)nnc1-c1ccccn1
inhibition (at 10 µM unless noted): 20% (inactive)

CCCCNC(=O)CSc1nnc(-c2ccco2)n1C
inhibition (at 10 µM unless noted): 10.9% (inactive)

CC(C)(C)c1ccc(NC(=O)NCc2ccco2)cc1
inhibition (at 10 µM unless noted): 21.4% (inactive)

O=C(CN1CCCCCC1)Nc1ccc(Br)cc1[N+](=O)[O-]
inhibition (at 10 µM unless noted): -4.1% (inactive)

CC1Cc2cc(/C(O)=C3\C(=O)C(=O)N(Cc4cccnc4)C3c3ccccc3F)ccc2O1 (stereo not given)
inhibition (at 10 µM unless noted): 29.4% (inactive)

COc1cccc(CNc2ncc(-c3ccccc3)n2C)c1
inhibition (at 10 µM unless noted): -8.5% (inactive)

CCCCNC(=O)CSc1nc2n[nH]c(C)c2c(=N)n1-c1cccc(Cl)c1C
inhibition (at 10 µM unless noted): -3.5% (inactive)

O=C(NCc1cccs1)C1CCN(S(=O)(=O)c2ccc(Cl)cc2)CC1
inhibition (at 10 µM unless noted): 23.6% (active)

CCc1ccc(/C=N/NC(=O)c2nnn(-c3nonc3N)c2CN2CCc3ccccc32)cc1
inhibition (at 10 µM unless noted): 0% (inactive)

COc1ccccc1C(=O)COC(=O)CNS(=O)(=O)c1ccc(NC(C)=O)cc1
inhibition (at 10 µM unless noted): 16.9% (inactive)

Cn1c(SCC(=O)Nc2ccc(Br)cc2F)nnc1-c1ccco1
inhibition (at 10 µM unless noted): 31.1% (active)

Cc1ccccc1NC(=O)NCc1ccco1
inhibition (at 10 µM unless noted): 23.9% (inactive)

CC(=O)Nc1ccc(NC(=O)CS(=O)(=O)c2cn(CC(=O)N3CCCCC3)c3ccccc23)cc1
inhibition (at 10 µM unless noted): 5.8% (inactive)

CC(C)(C)NC(=O)NCc1ccco1
inhibition (at 10 µM unless noted): 41.4% (active)

O=C(Nc1nnc(C2CC2)s1)c1cc(Cl)sc1Cl
inhibition (at 10 µM unless noted): 5.9% (inactive)

CCOCCCNC(=O)C(NC(=O)c1ccccc1O)c1ccccc1 (stereo not given)
inhibition (at 10 µM unless noted): -7.8% (inactive)

O=C(CCCCCn1c(=S)[nH]c2ccsc2c1=O)NC1CCCCC1
inhibition (at 10 µM unless noted): -20.3% (inactive)

CCOCCCNC(=O)C(NC(=O)c1ccc(=O)[nH]c1)c1ccc(C)cc1 (stereo not given)
inhibition (at 10 µM unless noted): -4% (inactive)

CN(c1ccc(O)cc1)c1nc(-c2cccnc2)cs1
inhibition (at 10 µM unless noted): 12.3% (inactive)

Cc1[nH]n(C(N)=S)c(=O)c1N=Nc1ccc(Cl)cc1Cl
inhibition (at 10 µM unless noted): 0.4% (inactive)

COc1ccc(N(C)C(=O)C2CCN(S(=O)(=O)c3cccc4nsnc34)CC2)cc1
inhibition (at 10 µM unless noted): 9.7% (inactive)

Cc1ccccc1C(=O)NC(=S)NC1CC1
inhibition (at 10 µM unless noted): 12.2% (inactive)

O=C(NCC(=O)N1CCN(c2ncc(C(F)(F)F)cc2Cl)CC1)c1ccc(Br)o1
inhibition (at 10 µM unless noted): 6.1% (inactive)

Cc1cc(NC(=O)c2ccccc2C)no1
inhibition (at 10 µM unless noted): 17% (inactive)

COc1ccc(N2C(=O)C3CCCN3C2c2cccs2)cc1 (stereo not given)
inhibition (at 10 µM unless noted): 11.5% (inactive)

O=C(NC(=S)Nc1ccc(Cl)cc1Cl)C1CC1
inhibition (at 10 µM unless noted): 10.6% (inactive)

Cn1c(SCC(=O)c2ccc(F)cc2)nnc1-c1ccccn1
inhibition (at 10 µM unless noted): 4.2% (inactive)

CCOCCCNC(=O)C(NC(=O)CNC(=O)c1ccccc1)c1ccc(C)cc1 (stereo not given)
inhibition (at 10 µM unless noted): 38.2% (active)

COc1ccc(-c2c(C#Cc3ccccc3)c3ccccc3n2C)cc1
inhibition (at 10 µM unless noted): 15.3% (inactive)

COCc1c(N)c(C)nc(Cl)c1C#N
inhibition (at 10 µM unless noted): -22.9% (inactive)

COc1cccc(-n2c(SCC(=O)NC3CCCCC3)nc3n[nH]c(C)c3c2=N)c1
inhibition (at 10 µM unless noted): -7.2% (inactive)

Cn1c(SCC(=O)C(C)(C)C)nnc1-c1ccccn1
inhibition (at 10 µM unless noted): 43.3% (active)

CCOCCCNC(=O)C(NC(=O)Cc1c[nH]c2ccccc12)c1ccc(OC)cc1 (stereo not given)
inhibition (at 10 µM unless noted): 6.3% (inactive)

C=CS(=O)c1sc(Cl)c(N2CCOCC2)c1[N+](=O)[O-] (stereo not given)
inhibition (at 10 µM unless noted): 37.6% (active)

CCOCCCNC(=O)C(NC(=O)CNC(=O)c1ccccc1)c1ccc(OC)cc1 (stereo not given)
inhibition (at 10 µM unless noted): -2.8% (inactive)

O=C(CN1CCN(C(=O)C2CCCO2)CC1)Nc1c(Cl)cccc1Cl (stereo not given)
inhibition (at 10 µM unless noted): 17.6% (inactive)

CC1(C)Cc2cccc(OCC(=O)NCc3ccccc3)c2O1
inhibition (at 10 µM unless noted): -5.5% (inactive)

CCOCCCNC(=O)C(NC(=O)c1ccc(=O)[nH]c1)c1ccc(Cl)cc1 (stereo not given)
inhibition (at 10 µM unless noted): 38.8% (active)
